22 compounds from PubChem BioAssay AID488838 (National Center for Advancing Translational Sciences (NCATS), 2010) can be followed below.

Inconclusive results are not listed. Calls of active or inactive are those of the source. Calls come from the whole dose curve; as a rule, active = well fitted inhibition curve with a large enough effect; inconclusive = small, poorly fitted or top-dose-only effect; inactive = flat fitted curve, though single readings scatter.

Luciferin 4-monooxygenase (Photinus pyralis), sequence (P08659 whole entry, looked up, canonical isoform): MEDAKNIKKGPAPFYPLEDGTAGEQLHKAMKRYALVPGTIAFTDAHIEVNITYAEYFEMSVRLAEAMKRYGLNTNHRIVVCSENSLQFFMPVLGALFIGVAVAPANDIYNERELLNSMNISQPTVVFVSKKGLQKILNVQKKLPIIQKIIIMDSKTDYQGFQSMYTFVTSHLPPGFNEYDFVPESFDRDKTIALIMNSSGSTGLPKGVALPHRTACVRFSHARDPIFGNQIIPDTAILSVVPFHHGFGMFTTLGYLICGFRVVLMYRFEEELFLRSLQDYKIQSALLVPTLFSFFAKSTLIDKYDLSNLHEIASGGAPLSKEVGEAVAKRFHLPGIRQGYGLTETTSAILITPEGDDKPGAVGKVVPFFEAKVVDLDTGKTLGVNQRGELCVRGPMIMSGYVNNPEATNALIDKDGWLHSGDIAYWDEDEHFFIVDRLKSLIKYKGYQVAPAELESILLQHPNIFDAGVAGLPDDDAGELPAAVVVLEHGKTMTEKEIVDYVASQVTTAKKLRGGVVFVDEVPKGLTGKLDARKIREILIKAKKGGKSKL

In the assay the target is Luciferin 4-monooxygenase (Photinus pyralis) (UniProt P08659). The assay can be described thus: Counterscreen Assay for Enhancers of SMN2 Splice Variant Expression: Interaction with Luciferase Reporter for Further Probe SAR. As to conditions: purified firefly luciferase, luminescence, 5 min; series mostly up to 57.5 µM. The source says:
NIH Chemical Genomics Center [NCGC] NIH Molecular Libraries Probe Production centers Network [MLPCN] MLPCN Grant: R03 MH084179-01 Assay Submitter (PI): Elliot Androphy NCGC Assay Overview: Spinal muscular atrophy (SMA) is caused by insufficient levels of the survival motor neuron protein SMN. The SMN locus on chromosome 5q13 contains two inverted copies of SMN called SMN1 and SMN2 which are 99% identical at the amino acid level. SMN1 is a fully functional protein and SMN2 skips exon 7 90% of the time. Skipping of exon 7 produces non-functional protein product. 10% of the SMN2 protein includes exon 7 and is fully functional. In the SMA disease state, mutations in the SMN1 locus are the cause of the disease state. Because only 10% of SMN2 is of the fully functional form, it is not sufficient to overcome the deficiency produced by the loss of the SMN1 product. A therapy that either increases the amount of SMN2 product made increases the inclusion of exon 7 has been proposed for the treatment of SMA. We have designed an assay to identify small molecules that can increase the amount of functional SMN2 product by appending a luciferase reporter gene after the native SMN2 gene, such that inclusion of exon 7 in the expressed product places the luciferase sequence in frame, thus generating functional luciferase enzyme. One potential source of false positives in the primary screening assay is stabilization of the reporter luciferase via direct binding. This assay attempts to identify such compounds by screening directly for luciferase activity in the absence of the cellular system.
NCGC Assay Protocol Summary: The primary screen utilizes a luciferase reporter gene assay, combining the promoter and splicing based cassettes in tandem with the major portion of the native SMN1 cDNA, and then transfected into HEK293 cells. Compounds that modulate luciferase signal presumably modulate expression of […]. In this assay, we utilize purified firefly luciferase in lieu of a cellular reporter to identify compounds interacting directly with luciferase in the primary screen. Sequence, Parameter, Value, Description (1) Reagent, 2.5 uL, Enzyme in buffer (note A) (2) Compound, 23 nL, From stock solutions (3) Time, 5 minutes, Room temp (4) Reagent#2.5 ul, Luciferase detection reagent (note B) (5) Detector, 1 sec integrate, Luminescent read on Viewlux (note C) Sigma enzyme (1 mg) considered to be MW 61,000 diluted in 357 ul assay buffer to 50 uM stock. A - Enzyme and buffer consists of 50 mM Tris-acetate pH 7.6, 10 mM Mg acetate 0.05% BSA, 0.01% Tween and 5 nM firefly luciferase B - Detection reagent = britelite plus diluted 1:10 in PBS C - Viewlux settings were 1 second integration medium sensitivity Keywords: Spinal muscular atrophy, SMA, SMN2, high throughput screening, MLSMR, MLPCN, NIH Roadmap, qHTS and NCGC
Background: Counterscreens check selectivity or assay interference.
Turning to `c1c[nH]c(C2CCN(c3ncc(-c4ccc5c(c4)OCCCO5)s3)CC2)n1`, the Potency was 10.1 µM (active).

For `NC(=O)C1CCN(c2nc(-c3ccc(OC(F)(F)F)cc3)cs2)CC1`, the Potency entry is “inactive”. `N#Cc1ccc(-c2csc(N3CCC(C(N)=O)CC3)n2)cc1`: the Potency entry is “inactive”.

As for `NC(=O)C1CCN(c2nc(-c3ccc(C(F)(F)F)cc3)cs2)CC1`, the Potency was 20.1 µM (active). Then `COc1cccc(-c2csc(N3CCC(C(N)=O)CC3)n2)c1`, with 25.3 µM (active); and `CC(=O)Nc1ccc(-c2csc(N3CCC(C(N)=O)CC3)n2)cc1`, with “inactive”; and `Nc1nc(N)c2c(OCC3CCN(Cc4ccccc4F)CC3)cccc2n1`, with “inactive”.

`NC(=O)C1CCN(c2nc(-c3cccc4sc5ccccc5c34)cs2)CC1`: the Potency was 31.8 µM (active). To `NC(=O)C1CCN(c2nc(-c3cccc(Br)c3)cs2)CC1` belongs 31.8 µM (active); to `CCOc1ccc(-c2csc(N3CCC(C(N)=O)CC3)n2)cc1`, “inactive”; to `COc1ccccc1-c1csc(N2CCC(C(N)=O)CC2)n1`, “inactive”. On to `NC(=O)C1CCN(c2ncc(-c3ccc4c(c3)OCO4)s2)CC1`, for which the Potency is 3.18 µM (active). In the case of `Cc1ccc(-c2cnc(N3CCC(C(N)=O)CC3)s2)cc1`, the Potency is 5.05 µM (active). As for `N#Cc1ccccc1-c1csc(N2CCC(C(N)=O)CC2)n1`, the Potency entry was “inactive”. Then `NC(=O)C1CCN(c2nccc(-c3ccc(Br)cc3)n2)CC1`, with 25.3 µM (active); and `NC1CCN(c2nc(-c3ccc(Br)cc3)cs2)CC1`, with 2.01 µM (active). Then `NC(=O)C1CCN(c2nnc(-c3ccc(Br)cc3)s2)CC1`, with “inactive”.

For `CC(C)Oc1cccc(-c2cnc(N3CCC(C(N)=O)CC3)s2)c1`, the Potency was 0.8 µM (active).

`NC(=O)C1CCN(c2ncc(-c3ccc(Cl)cc3)s2)CC1`: the Potency is 10.1 µM (active). Regarding `CN(C)c1cccc(-c2cc(N3CCC(C(N)=O)CC3)ncn2)c1`, the Potency result was “inactive”. For `CS(=O)(=O)c1ccc(-c2csc(N3CCC(C(N)=O)CC3)n2)cc1`, the Potency entry was “inactive”. With `NC(=O)C1CCN(c2ncc(-c3ccc4c(c3)OCCO4)s2)CC1`, the Potency was 5.05 µM (active).
